DRD3 antagonist: D3 dopamine receptor (human) antagonism. P35462. hit rate 2.5% among 360,000. max response, negative = inhibition, %. D3R cells, DiscoveRx beta-arrestin luminescence, antagonist mode; hits give low values; in the data active = max response below about -50%; inconclusive = no clear call, values can overlap the other calls; note: % is set by controls: 0 for no effect and ±100 for the full control effect
Target sequence (P35462 whole entry, looked up): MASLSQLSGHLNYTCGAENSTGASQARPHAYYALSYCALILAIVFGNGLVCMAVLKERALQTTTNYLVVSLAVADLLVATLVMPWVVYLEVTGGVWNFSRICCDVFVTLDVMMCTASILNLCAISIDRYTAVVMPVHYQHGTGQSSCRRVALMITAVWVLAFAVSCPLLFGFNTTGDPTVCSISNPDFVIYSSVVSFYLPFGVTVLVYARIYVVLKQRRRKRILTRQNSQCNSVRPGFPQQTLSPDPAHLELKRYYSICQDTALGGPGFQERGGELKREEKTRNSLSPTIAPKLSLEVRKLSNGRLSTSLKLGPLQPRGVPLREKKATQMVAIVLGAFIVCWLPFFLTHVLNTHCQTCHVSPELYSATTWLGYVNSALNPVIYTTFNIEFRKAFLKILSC
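Cells plated overnight at 1500 cells/well, then exposed to library compounds with dopamine controls for 90 minutes at 37 degrees C. DiscoveRx reagent added for 30–60 minutes at room temperature; luminescence read, quantitative HTS format.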
uPA generation: inhibitors of cell surface uPA generation. Potency, µM (doses to about 38.3 µM), inactives show at the top dose activity change, negative = inhibition, actives largely listed as inhibitors. AID 540303. hit rate 0.31% among 330,000. cell surface uPA generation assay, qHTS; active = well fitted inhibition curve with a large enough effect; inconclusive = small, poorly fitted or top-dose-only effect; inactive = no such curve, though single readings can be large or run the other way; tested in mouse RAW 264.7 cells; note: potency is the fitted concentration of half-maximal effect; % is set by controls: 0 for no effect and ±100 for the full control effect; nearly all actives have a fitted effect of over 55% in size
RGS4 inh: inhibitors of human regulator of G protein signaling 4; P49798; Transcreener GDP fluorescence polarization, RGS4-accelerated GTP hydrolysis; Potency, µM (series often up to 114 µM), inactives show top-dose activity change, negative = inhibition, usual class: inhibitors; hit rate 0.039% among 390,000; AID 504845; active = well fitted inhibition curve with a large enough effect; inconclusive = small, poorly fitted or top-dose-only effect; inactive = no such curve, though single readings can be large or run the other way; note: potency is the fitted concentration of half-maximal effect; % is set by controls: 0 for no effect and ±100 for the full control effect; nearly all actives have a fitted effect of over 75% in size
Target sequence (P49798 whole entry, looked up): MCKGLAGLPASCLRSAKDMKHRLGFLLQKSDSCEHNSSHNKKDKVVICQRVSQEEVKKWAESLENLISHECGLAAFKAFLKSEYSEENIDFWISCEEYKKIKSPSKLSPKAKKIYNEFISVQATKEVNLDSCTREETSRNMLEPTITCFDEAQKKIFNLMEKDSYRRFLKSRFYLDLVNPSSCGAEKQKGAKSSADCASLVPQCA
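MLSMR compounds (23 nl, pin-transferred) preincubated 10 min at room temperature with a 500nM (2x) first reagent, then RGS4 at 900nM (2x) plus Transcreener GDP mix added; fluorescence polarization (620/688 nm) read before and after 90 min at 30 °C.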
DRD3 agonist: agonists of human D3 dopamine receptor; D3R DiscoveRx beta-arrestin cells, luminescence, 90 min; max activation, %; hit rate 0.58% among 410,000; in the data active = max activation above about 30%; note: 0% is about no effect
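Cells at 1500/well, incubated overnight, then treated with pinned compounds (dopamine as control) for 90 min at 37 degrees C. DiscoveRx reagent added for 30 - 60 minutes at room temperature; luminescence read.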
* marks the source's active call; other numbers are inactive results; i = inactive; ? = inconclusive; . = no result given; ! = a repeat was not active; [ ] = dose if it differs, or a comment. This is a sample that favours compounds with a hit; in the whole collection about 3.1% have one here.

SMILES	DRD3 antagonist	uPA generation	RGS4 inh	DRD3 agonist
COc1ccccc1NC(=O)c1ccc([N+](=O)[O-])o1	-1	10µM*	28%	8
CC1=NN(c2nc(-c3ccc(C)cc3)cs2)C(=O)C1N=Nc1cccc(O)c1 (configuration not stated)	4	1%	?	-9
O=C(CN1C(=O)CCc2cc(S(=O)(=O)N3CCOCC3)ccc21)Nc1cccc(Cl)c1	.	.	-4%	2
O=C(CCN1Cc2ccccc2C1)c1ccc2c(c1)OCCO2	-52*	-24%	-49%	-29
O=C(N/N=C\c1ccc(-c2ccc([N+](=O)[O-])cc2)o1)c1ccc2c(c1)OCO2	2	-1%	-22%	7
Cc1nc(SCc2ccc(Cl)cc2)c(C#N)c(C)c1Cl	.	.	22%	1
COc1cccc(N2CCN(C(=O)c3cccc(NC(=O)C4=C(C)OCCS4)c3)CC2)c1	103	.	.	4
Cc1ccc(NC(=O)CCS(=O)(=O)c2cc3c4c(c2)CCN4C(=O)CC3)c(C)c1	.	.	-9%	4
CC(C)[C@H](NC(=O)[C@@H]1Cc2c([nH]c3ccccc23)C2c3ccccc3C(=O)N21)C(=O)N1CCC[C@@H]1C(=O)O (some centres not stated)	29	-8%	-21%	40*
CC1CCN(c2ccccc2NC(=S)NC(=O)c2cccs2)CC1	-58*	7%	5%	-6
O=c1cc(N2CCCCC2)c(-c2ccccc2)nn1Cc1ccc(Cl)cc1	-15	8%	5%	-2
Cc1cc(C)c(S(=O)(=O)Nc2ccc(-c3ccc(N4CCCCCC4)nn3)cc2)c(C)c1	.	.	-1%	7
O=C(CSc1nc2scc(-c3ccccc3)c2c(=O)[nH]1)Nc1ccccc1	6	-9%	-46%	8
COc1nccnc1NS(=O)(=O)c1ccc(N=Cc2c(C)[nH]n(-c3ccc(C)c(C)c3)c2=O)cc1	-60*	?	-3%	1
N#CN=c1snc(-c2ccccc2Cl)n1-c1ccccc1Cl	.	.	1%	.
CCCCNC(=O)c1onc(CSc2ccc(Cl)cc2)c1C(=O)NCCCC	-6	2%	12%	-13
CCOc1cc(C(=O)Nc2cccc3ncccc23)cc(OCC)c1OCC	-17	.	24%	35*
O=C(OCC(=O)N1CCCC1)c1cc([N+](=O)[O-])ccc1Cl	3	-2%	-10%	4
COC(=O)c1ccc(SCC(=O)NC2CCCC2)c([N+](=O)[O-])c1	17	-1%	-18%	1
CCN(CC)S(=O)(=O)c1cc([N+](=O)[O-])ccc1NNC(=O)Nc1ccc(F)cc1	-72*	4%	-5%	-1
COc1ccc2[nH]c(=O)c(-c3noc(-c4ccccc4)n3)cc2c1	41	-1%	?	5
COc1cc(OC)c(OC)cc1CCC(C)NCCC(c1ccccc1)c1ccccc1 (configuration not stated)	-71*	-6%	-5%	0
COc1ccc2nc(NC(=O)c3c(C)noc3C)sc2c1	-2	?	7%	2
N[C@@H](Cn1cc(F)c(=O)[nH]c1=O)C(=O)O	.	.	i	.
O=C(Cc1ccccc1)Nc1ccc(N2CCN(Cc3ccccc3F)CC2)cc1	-52*	-7%	-7%	-3
SMILES	DRD3 antagonist	uPA generation	RGS4 inh	DRD3 agonist
Cc1cc2oc(=O)cc(CN3CCN(c4ccccc4)CC3)c2cc1Cl	14	.	.	5
CCN(CC1CCCN(CCc2cccc(F)c2)C1)C(=O)c1ccc(CSC)o1 (configuration not stated)	-27	-29%	?	-17
N#CCCCCn1c(-c2cncs2)nc2ccccc21	-56*	-8%	16%	-3
O=C1O[C@H]2[C@H](O)[C@@H]1OC(O)[C@H]2O (some centres not stated)	.	.	.	5
Cc1nc(-n2[nH]c3c(c2=O)CCCC3)[nH]c(=O)c1Cc1ccccc1	-61*	-9%	4%	-14
C(=N\Nc1nc(Nc2ccccc2)nc(N2CCOCC2)n1)/c1c[nH]c2ccccc12	-62*	-9%	-5%	5
COc1ccccc1/C=C/C(=O)OC(C)CN1CCOCC1 (configuration not stated)	-83*	-1%	-24%	-4
Cc1cccc(NC(=O)CCN2CCN(c3ccccc3F)CC2)c1	.	.	14%	39*
COc1cc(-c2nnc(-c3ccco3)o2)ccc1OCc1ccccc1	36	.	15%	30*
Cc1cccc(C)c1N(CC(=O)N1CCN(C)CC1)S(C)(=O)=O	-79*	2%	-27%	4
COc1ccc(C2c3sc(=O)[nH]c3SC3C(=O)N(c4ccccc4)C(=O)C32)cc1 (configuration not stated)	-26	4%	-12%	-7
COc1cc(NCCCCCCCN)c2ncccc2c1	-20	0%	-48%	-3
COc1ccc(N2CCN(C(=O)c3cc4c(-c5ccccc5F)nn(C)c4s3)CC2)cc1	.	.	-8%	16
Cc1ccc(N=Cc2c(O)n(-c3ccc4c(c3)OCO4)c(=O)c3ccccc23)cc1	-59*	2%	30%	2
COc1ccc(OC)c(C(=O)CSc2nnnn2C)c1	19	.	-19%	8
COC(=O)c1ccsc1NC(=O)CS(=O)(=O)c1ccccc1	-102*	-6%	-4%	-15
Cc1ccc(NC(=O)[C@H](NC(=O)[C@@H]2Cc3ccccc3CN2)c2ccccc2)c(C)c1	-23	0%	-2%	0
O=c1c2c(-c3ccccc3)csc2ncn1/N=C/c1cccc([N+](=O)[O-])c1O	-52*	-5%	37%	-15
CCOC(=O)c1ccc(OCc2c(C)noc2C)cc1	4	-1%	-13%	2
Cc1ccc([C@H]2C(C(=O)O)=CC[C@@H](c3ccc(C(C)C)cc3)N2S(=O)(=O)c2ccc(C)cc2)cc1	-64*	11%	4%	-34
Cc1cc2nc(SCC(=O)N(C)C)c3c(c2cc1C)CCCC3	-50*	-3%	4%	-1
COc1ccc(OC)c(-c2cc(C(=O)Nc3c(C)nn(Cc4ccc(C)cc4)c3C)no2)c1	.	.	24%	35*
COc1ccc(Cl)cc1-c1cc(C(=O)NCC2CCCCC2)[nH]n1	-58*	.	.	-16
S=C(NN=C1C2CC3CC(C2)CC1C3)Nc1ccccc1	-66*	2%	-27%	1
O=C(Nc1ccccc1C(=O)NC1CC1)c1ccc([N+](=O)[O-])o1	-63*	-8%	35%	2
O=C1NC2CCCCN2C12CCN(CCCN1c3ccccc3CCc3ccc(Cl)cc31)CC2 (configuration not stated)	.	.	.	-26
CCCCNc1c(-c2cccc(SC3CCCCC3)c2)nc2ccc(Cl)cn12	88	-9%	5%	69*!
CS(=O)(=O)c1nc(-c2ccccc2)cc(-c2ccccc2)c1C#N	-66*	-6%	-48%	3
